Experimental data reported in PubChem BioAssay AID743060 (The Scripps Research Institute Molecular Screening Center, 2013).

assay: T. brucei methionyl-tRNA synthetase enzyme inhibition – biochemical, radioactivity, round 1, late-stage follow-up (AID 743060); conditions: purified enzyme, radiolabel aminoacylation, scintillation, 2 h; at 10 µM; stronger effect = higher value

Row | SMILES | inhibition [%]
1 | CCN(C(=O)Cn1cc(C(=O)C(=O)N2CCOCC2)c2ccccc21)c1ccccc1 | -23.7
2 | CCO[C@@H]1OC(C(=O)NCc2nc3ccccc3[nH]2)=C[C@H](c2ccc(Br)cc2)[C@H]1CCCO | 64
3 | CCC(=O)c1cn(CC(=O)Nc2cccc(C(F)(F)F)c2)c2ccccc12 | 4.46
4 | COc1ccc(CCN(C(=S)Nc2ccccc2)C2CC(=O)N(c3ccc(Cl)cc3)C2=O)cc1 (centres undefined) | 99.4
5 | CN(CC(=O)Nc1ccc(Cl)cc1)C(=O)c1ccc(-n2cncn2)c([N+](=O)[O-])c1 | 92.5
6 | COCCc1nc2ccc(C(=O)NCCc3nc4ccc(OC)cc4[nH]3)cc2o1 | -2.59
7 | Oc1c(Cl)cc(Cl)cc1CNc1nc2ccccc2[nH]1 | 98.7
8 | Cc1ccc(C(=O)NCCc2nc3ccccc3[nH]2)cc1[N+](=O)[O-] | 86.4
9 | COc1ccc(CCN(C(=O)c2cccc(F)c2)C2CC(=O)N(c3ccc(Br)cc3)C2=O)cc1 (centres undefined) | -7.62
10 | O=C(NCCc1nc2ccccc2[nH]1)c1ccc(Cl)c(Cl)c1 | 97.5
11 | O=C(NCc1nc2ccccc2[nH]1)C1=C[C@@H](c2ccc(Br)cc2)C[C@@H](OCc2ccc(CO)cc2)O1 | 97.6
12 | COc1ccc(CNC(=O)CSc2nnc3c(n2)[nH]c2ccc(F)cc23)cc1 | 89.6
13 | O=C(Cn1cc(C(=O)C(=O)N2CCOCC2)c2ccccc21)NCC1CCCO1 (centres undefined) | 1.28
14 | O=C(NCc1nc2ccccc2[nH]1)C1=C[C@H](c2ccc(Br)cc2)C[C@H](OCCCCO)O1 | 94.3
15 | COc1ccc(NC(=O)CSc2nnc3c4cc(C)ccc4n(C)c3n2)cc1 | -7.1
16 | O=C(CSc1nnc2c(n1)[nH]c1ccc(Br)cc12)NCc1ccccc1 | 59.7
17 | CC(=O)c1cn(CC(=O)Nc2cccc(C(F)(F)F)c2)c2ccccc12 | 39.3

Row | SMILES | inhibition [%]
18 | Cc1ccc(CNC(=O)CSc2nnc3c(n2)[nH]c2ccc(C)cc23)cc1 | 71.3
19 | COc1ccc(OCC(O)CNC(=O)Nc2ccc(Cl)cc2)cc1 (centres undefined) | 61.9
20 | CC(C)(C)[C@@H]1C=C(C(=O)NCc2nc3ccccc3[nH]2)O[C@H](OCc2ccc(CO)cc2)C1 | 84.8
21 | CN(Cc1cc(Cl)cc(Cl)c1)[C@H]1C[C@H]2c3[nH]c4ccccc4c3CCN2C(=O)[C@H]1CO | 101
22 | O=C(Cn1cnc2ccccc21)Nc1cccc([N+](=O)[O-])c1 | 91.9
23 | O=C1CC(N(CCc2ccccc2)C(=S)Nc2ccccc2)C(=O)N1c1ccc(Br)cc1 (centres undefined) | 97.3
24 | O=C(Cn1cc(C(=O)C(=O)N2CCOCC2)c2ccccc21)NCc1ccccc1 | 16.7
25 | Cc1cccc2[nH]c(CCN(C)C(=O)c3cccc(C4CCNC4)c3)nc12 (centres undefined) | -14.3
26 | CC(=O)N(CCc1ccccc1)C1CC(=O)N(c2ccc(Br)cc2)C1=O (centres undefined) | -21.2
27 | CCCCCCCCCC1NC(C(=O)O)Cc2c1[nH]c1ccccc21 (centres undefined) | 93.2
28 | Brc1cnc2nc(SCc3nc4ccccc4[nH]3)[nH]c2c1 | 84.9
29 | CCN(CC)C(=O)C(=O)c1cn(CC(=O)N2CCCc3ccccc32)c2ccccc12 | -17.2
30 | O=C(C(=O)N1CCOCC1)c1cn(CC(=O)N2CCCc3ccccc32)c2ccccc12 | -4.11
31 | CCCCn1c(CCNC(=O)c2ccc(F)cc2)nc2ccccc21 | 2.32
32 | O=C(NCc1nc2ccccc2[nH]1)C1=C[C@H](C2CC2)C[C@H](OCc2ccc(CO)cc2)O1 | 56.9
33 | O=C(CSC1CC(=O)N(c2cccc(Cl)c2)C1=O)Nc1ccc(Br)cc1 (centres undefined) | 79.9
34 | COc1ccc2[nH]c3nc(SCC(=O)Nc4ccc5c(c4)OCO5)nnc3c2c1 | 65.6
